{
  "source": "PubChem BioAssay AID2116",
  "about": "(The Scripps Research Institute Molecular Screening Center, 2009)",
  "target": "Mucolipin-3 (Homo sapiens) (UniProt Q8TDD5)",
  "sequence (Q8TDD5 whole entry, looked up)": "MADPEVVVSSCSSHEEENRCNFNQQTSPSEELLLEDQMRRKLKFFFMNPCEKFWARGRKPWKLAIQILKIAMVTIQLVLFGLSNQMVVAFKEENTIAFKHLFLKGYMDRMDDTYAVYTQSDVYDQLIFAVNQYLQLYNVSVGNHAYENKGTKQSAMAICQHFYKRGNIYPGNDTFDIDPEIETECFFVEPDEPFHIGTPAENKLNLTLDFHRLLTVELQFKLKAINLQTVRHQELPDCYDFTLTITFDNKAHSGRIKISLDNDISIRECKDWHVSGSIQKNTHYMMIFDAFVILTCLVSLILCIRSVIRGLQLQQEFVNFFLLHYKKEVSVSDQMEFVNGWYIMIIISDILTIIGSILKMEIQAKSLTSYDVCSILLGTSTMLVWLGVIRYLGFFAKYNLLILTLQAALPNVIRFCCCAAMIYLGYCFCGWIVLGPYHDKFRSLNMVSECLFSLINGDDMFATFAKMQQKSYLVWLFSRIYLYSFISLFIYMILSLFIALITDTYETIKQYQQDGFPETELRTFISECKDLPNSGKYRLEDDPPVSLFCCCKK",
  "assay": "activators of mucolipin-3 and mucolipin-2 – cell-based, patch clamp, Fura-2 profiling panel (AID 2116)",
  "conditions": "HEK293 cells expressing TRPML3-YFP, TRPML3 Patch Clamp Assay; patch clamp current at -80 mV",
  "note": "Activity calls are given as the source filed them. How the calls were made is not given here.",
  "data": [
    {"smiles": "O=S(=O)(Nc1ccccc1N1CCCCC1)c1ccc(Cl)s1", "values": [
      {"measurement": "current density", "result": -0.24, "unit": "nA/pF"},
      {"measurement": "outcome", "result": "active; no effect on six other TRP channels"}
    ]},
    {"smiles": "O=S(=O)(NC1CCCCC1N1CCOCC1)c1ccc(Cl)cc1", "note": "(stereo not given)", "values": [
      {"measurement": "current density", "result": -0.55, "unit": "nA/pF"},
      {"measurement": "outcome", "result": "active; no effect on six other TRP channels"}
    ]},
    {"smiles": "Cc1ccc(S(=O)(=O)Nc2ccccc2-c2ccccc2)cc1", "values": [
      {"measurement": "current density", "result": -0.02, "unit": "nA/pF"},
      {"measurement": "outcome", "result": "active; no effect on six other TRP channels"}
    ]},
    {"smiles": "Cc1ccc(N2CCN(S(=O)(=O)N3CCCCC3)CC2)c(C)c1", "values": [
      {"measurement": "current density", "result": -0.42, "unit": "nA/pF"},
      {"measurement": "outcome", "result": "active; no effect on six other TRP channels"}
    ]},
    {"smiles": "O=S(=O)(Nc1ccccc1N1CCOCC1)c1ccc(Cl)s1", "values": [
      {"measurement": "current density", "result": -0.37, "unit": "nA/pF"},
      {"measurement": "outcome", "result": "active; no effect on six other TRP channels"}
    ]}
  ]
}
